The results in this text go back to PubChem BioAssay (Tox21).

Each structure is given as a SMILES string. Several values for one entry are separate records, joined by “and”; a condition that tells them apart may be missing. Equal entries are not always repeated. A number with no mark means an inactive call. Records with an inconclusive call do not appear. Activity calls are given as the source filed them. Calls come from the whole dose curve; as a rule, active = well fitted curve in the direction sought with a large enough effect in the repeat runs; inconclusive = weak or mixed curves; inactive = no such curve, though single readings can be large; an effect the other way counts as inactive or inconclusive.
% is set by controls: 0 for no effect and ±100 for the full control effect; potency is the fitted concentration of half-maximal effect.

The first assay in a line: qHTS assay to identify small molecule HDAC inhibitors (AID 1259364). For activity change, negative = inhibition: top concentration of the series differs between compounds. Note: nearly all actives have a fitted effect of over 45% in size. Particulars: HCT-116 HDAC-Glo I/II luminescence, 2 h; series mostly up to 92.4 µM; activity change, negative = inhibition: at the top concentration. In outline: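 Luminescence from a cell-permeant luminogenic class I/II HDAC substrate reports endogenous deacetylase activity in intact HCT-116 cells treated with compounds for 2 h.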
Turning to `CC(Cc1ccc(C(C)(C)C)cc1)CN1C[C@@H](C)O[C@@H](C)C1` (some centres not stated), the “activity change, negative = inhibition” value was -10.1%.
Still for that read-out and setting: the figure for `Oc1ccc2ccc3cccc4ccc1c2c34` is 4.91%.
Still for that read-out and setting: the same measure for `CCOP(=S)(OCC)OC(Cl)C(Cl)(Cl)Cl` (configuration not stated): -5.13%; for `CCOc1cc(C(C)(C)C)ccc1C1COC(c2c(F)cccc2F)=N1` (configuration not stated): -2.16% [at 42.5 µM].
Turning to `C=CCC1=C(C)C(OC(=O)C2C(C=C(C)C)C2(C)C)CC1=O` (configuration not stated), the “activity change, negative = inhibition” value was -0.444%.
As for `[Cd+2].[Cl-].[Cl-]`, the Potency result was “inactive”.
Turning to `CN(C)C(=S)[S-].CN(C)C(=S)[S-].[Cu+2]`, the activity change, negative = inhibition was -15% [at 19 µM].
On to `COc1ccc(N)cc1N`, for which the Potency result is “inactive”.
`CC1(C)C(/C=C(\Cl)C(F)(F)F)C1C(=O)OC(C#N)c1cccc(Oc2ccccc2)c1` (configuration not stated): the “activity change, negative = inhibition” value is -1.77%.
`O=C1NCN(c2ccccc2)C12CCN(CC1COc3ccccc3O1)CC2` (configuration not stated): the “activity change, negative = inhibition” value is -1.44% [at 42.5 µM].
For the molecule `Oc1ccc(C(c2ccc(O)cc2)(C(F)(F)F)C(F)(F)F)cc1`, the Potency result was “inactive”.
As for `Oc1ccc(C2(c3ccc(O)cc3)CCCCC2)cc1`, the “activity change, negative = inhibition” value was 1.44%.
For the molecule `Cl/C=C\CCl`, the “activity change, negative = inhibition” value was -0.552%.
As for `ClC(Cl)=C(Cl)Cl`, the “activity change, negative = inhibition” value is -1.55%.
Still for that read-out and setting: the same measure for `O=C(CBr)c1ccc(O)cc1`: -15.8%.
For the molecule `CCCOCC(=Nc1ccc(Cl)cc1C(F)(F)F)n1ccnc1`, the “activity change, negative = inhibition” value was -2.34%.
Take `OC(Cc1ccccc1Cl)(Cn1cncn1)C1(Cl)CC1` (configuration not stated): the “activity change, negative = inhibition” value was -0.532%.
The same measure, in the same setting: the same measure for `N#Cc1ccccc1Cl`: 3.75%.
Consider `N#CNC#N`, for which the “activity change, negative = inhibition” value was 0.891%.
Same read-out and setting: the same measure for `CCN`: -0.589%; for `CC(=O)OC1(c2ccccc2)CCN(CCc2ccccc2)CC1`: 4.36%.
As to `O=C(O)C1C2CCC(O2)C1C(=O)O` (configuration not stated), the Potency entry was “inactive”.
Regarding `Cc1cc(C(C)(C)c2cc(C)c(O)c(C)c2)cc(C)c1O`, the “activity change, negative = inhibition” value was -4.39%.
For `CC1(C)[C@H](C(=O)O[C@H](C#N)c2cccc(Oc3ccccc3)c2)[C@@H]1/C=C(\Cl)C(F)(F)F`, the Potency entry is “inactive”.
For the molecule `CC(C)CC(C)Nc1ccc(Nc2ccccc2)cc1` (configuration not stated), the “activity change, negative = inhibition” value is -6.66%.
The same measure, in the same setting: the same measure for `Brc1c(Br)c(Br)c(Oc2c(Br)c(Br)c(Br)c(Br)c2Br)c(Br)c1Br`: -0.806% [at 19 µM].
As for `CN(C)c1ccc(N=Nc2ccccc2)cc1`, the Potency was 4.33 µM (active).
As for `BrC(Br)Br`, the “activity change, negative = inhibition” value was -3.1%.
For the molecule `CSCCCN=C=S`, the “activity change, negative = inhibition” value was -18.2%.
In the case of `Clc1ccc(C(Cl)(Cl)Cl)c(Cl)c1`, the “activity change, negative = inhibition” value is 0.636%.
The same measure, in the same setting: the figure for `O=[N+]([O-])O.O=[N+]([O-])O.[Cd]` is 30.5%; for `CN(C)S(=O)(=O)N(SC(F)(Cl)Cl)c1ccccc1` it is 3.26%; for `c1cc[c]([Sb]([c]2ccccc2)[c]2ccccc2)cc1` it is -0.756%.
The same measure, in the same setting: the same measure for `CC(C)[C@H](C(=O)OC(C#N)c1cccc(Oc2ccccc2)c1)c1ccc(OC(F)F)cc1` (some centres not stated): -2.01%; for `c1ccc(OCC2CO2)cc1` (configuration not stated): 0.973%; for `[Cl][Sb]([Cl])[Cl]`: -6.56%.
As for `CCOP(=S)(OCC)SCS(=O)(=O)C(C)(C)C`, the “activity change, negative = inhibition” value was -0.559%.
In the case of `[Hg+2].[I-].[I-]`, the Potency is 24.3 µM (active).

The next assay can be described thus: qHTS assay to identify small molecule HDAC inhibitors - cell viability counter screen (AID 1259365). Note: nearly all actives have a fitted effect of over 50% in size. The settings on record: HCT-116 viability, CellTiter-Glo ATP luminescence, 2 h; series mostly up to 92.4 µM; activity change, negative = cytotoxicity: at the top concentration. In a few lines:
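Counter screen in wild-type HCT-116 cells: compounds dissolved in DMSO are pin-transferred onto overnight-plated cells and left 2hr at 37C. ATP-based CellTiter-Glo luminescence then measures viable cells.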
With `CC(Cc1ccc(C(C)(C)C)cc1)CN1C[C@@H](C)O[C@@H](C)C1` (some centres not stated), the “activity change, negative = cytotoxicity” value is -5.08%.
As for `Oc1ccc2ccc3cccc4ccc1c2c34`, the “activity change, negative = cytotoxicity” value is 5.64%.
As to `CCOP(=S)(OCC)OC(Cl)C(Cl)(Cl)Cl` (configuration not stated), the “activity change, negative = cytotoxicity” value was -10.6%.
For `[Cd+2].[Cl-].[Cl-]`, the Potency entry was “inactive”.
The same measure, in the same setting: the figure for `COc1ccc(N)cc1N` is 15.8 µM (active).
On to `CC1(C)C(/C=C(\Cl)C(F)(F)F)C1C(=O)OC(C#N)c1cccc(Oc2ccccc2)c1` (configuration not stated), for which the “activity change, negative = cytotoxicity” value was -1.3%.
In the case of `Oc1ccc(C(c2ccc(O)cc2)(C(F)(F)F)C(F)(F)F)cc1`, the Potency entry was “inactive”.
`Oc1ccc(C2(c3ccc(O)cc3)CCCCC2)cc1`: the “activity change, negative = cytotoxicity” value is -4.92%.
Take `Cl/C=C\CCl`: the “activity change, negative = cytotoxicity” value is 3.42%.
With `ClC(Cl)=C(Cl)Cl`, the “activity change, negative = cytotoxicity” value was -2.14%.
As for `O=C(CBr)c1ccc(O)cc1`, the “activity change, negative = cytotoxicity” value was 14.4%.
Same read-out and setting: the same measure for `OC(Cc1ccccc1Cl)(Cn1cncn1)C1(Cl)CC1` (configuration not stated): -2.86%; for `N#Cc1ccccc1Cl`: 1.94%.
As to `N#CNC#N`, the “activity change, negative = cytotoxicity” value is 0.632%.
In the case of `CCN`, the “activity change, negative = cytotoxicity” value is 0.348%.
As for `CC(=O)OC1(c2ccccc2)CCN(CCc2ccccc2)CC1`, the “activity change, negative = cytotoxicity” value was -15.2%.
With `O=C(O)C1C2CCC(O2)C1C(=O)O` (configuration not stated), the Potency result was “inactive”.
Consider `Cc1cc(C(C)(C)c2cc(C)c(O)c(C)c2)cc(C)c1O`, for which the “activity change, negative = cytotoxicity” value is -23.6%.
Consider `CC1(C)[C@H](C(=O)O[C@H](C#N)c2cccc(Oc3ccccc3)c2)[C@@H]1/C=C(\Cl)C(F)(F)F`, for which the Potency result is “inactive”.
Regarding `CC(C)CC(C)Nc1ccc(Nc2ccccc2)cc1` (configuration not stated), the “activity change, negative = cytotoxicity” value was -5.43%.
Still for that read-out and setting: the same measure for `CN(C)c1ccc(N=Nc2ccccc2)cc1`: -14%.
For `BrC(Br)Br`, the “activity change, negative = cytotoxicity” value is -0.594%.
On the same count and under the same terms, the figure for `Clc1ccc(C(Cl)(Cl)Cl)c(Cl)c1` is 0.34%; for `CC(C)[C@H](C(=O)OC(C#N)c1cccc(Oc2ccccc2)c1)c1ccc(OC(F)F)cc1` (some centres not stated) it is -5.83%; for `c1ccc(OCC2CO2)cc1` (configuration not stated) it is 1.02%.
With `[Cl][Sb]([Cl])[Cl]`, the “activity change, negative = cytotoxicity” value is -1.18%.
Still for that read-out and setting: the same measure for `CCOP(=S)(OCC)SCS(=O)(=O)C(C)(C)C`: -3.52%.
As for `[Hg+2].[I-].[I-]`, the Potency was 61.1 µM (active).

A further assay is described as follows: qHTS assay to identify small molecule agonists of the sonic hedgehog signaling (Shh) pathway - cell viability counter screen (AID 1259366). Note: nearly all actives have a fitted effect of over 50% in size. The settings on record: NIH/3T3 Gli1-Luc viability, CellTiter-Fluor, 24 h; series mostly up to 92.4 µM; viability change, negative = cytotoxic: at the top concentration. In outline: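 Cells are plated at 2,000 per well and left 4hr at 37C, 5% CO2 before compound addition. After 23hr of treatment, CellTiter-Fluor reagent is added for 1hr at 37C and fluorescence is measured.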
`CC(Cc1ccc(C(C)(C)C)cc1)CN1C[C@@H](C)O[C@@H](C)C1` (some centres not stated): the “viability change, negative = cytotoxic” value was 20.8%.
Same read-out and setting: the figure for `Oc1ccc2ccc3cccc4ccc1c2c34` is -22.5%; for `CCOP(=S)(OCC)OC(Cl)C(Cl)(Cl)Cl` (configuration not stated) it is 0.631%; for `CCOc1cc(C(C)(C)C)ccc1C1COC(c2c(F)cccc2F)=N1` (configuration not stated) it is -13.5% [at 42.5 µM].
As for `C=CCC1=C(C)C(OC(=O)C2C(C=C(C)C)C2(C)C)CC1=O` (configuration not stated), the “viability change, negative = cytotoxic” value was -6.59%.
On to `[Cd+2].[Cl-].[Cl-]`, for which the Potency was 4.9 µM (active) and 10.9 µM (active).
Consider `CN(C)C(=S)[S-].CN(C)C(=S)[S-].[Cu+2]`, for which the Potency is 2.64 µM (active).
Turning to `COc1ccc(N)cc1N`, the Potency is 9.99 µM (active) and 29.4 µM (active).
As to `Oc1ccc(C(c2ccc(O)cc2)(C(F)(F)F)C(F)(F)F)cc1`, the “viability change, negative = cytotoxic” value is -7.75%.
`Oc1ccc(C2(c3ccc(O)cc3)CCCCC2)cc1`: the Potency was 25.9 µM (active).
Take `Cl/C=C\CCl`: the “viability change, negative = cytotoxic” value is -0.311%.
For the molecule `ClC(Cl)=C(Cl)Cl`, the “viability change, negative = cytotoxic” value was 4.97%.
With `O=C(CBr)c1ccc(O)cc1`, the “viability change, negative = cytotoxic” value is -7.82%.
On the same count and under the same terms, the same measure for `OC(Cc1ccccc1Cl)(Cn1cncn1)C1(Cl)CC1` (configuration not stated): -0.374%; for `N#Cc1ccccc1Cl`: -2.52%.
As for `N#CNC#N`, the “viability change, negative = cytotoxic” value is -2.05%.
Same read-out and setting: the figure for `CCN` is 6.02%.
Turning to `O=C(O)C1C2CCC(O2)C1C(=O)O` (configuration not stated), the Potency was 19.6 µM (active) and 11.2 µM (active).
On the same count and under the same terms, the same measure for `CC1(C)[C@H](C(=O)O[C@H](C#N)c2cccc(Oc3ccccc3)c2)[C@@H]1/C=C(\Cl)C(F)(F)F`: “inactive”; for `CC(C)CC(C)Nc1ccc(Nc2ccccc2)cc1` (configuration not stated): 26.8 µM (active).
`Brc1c(Br)c(Br)c(Oc2c(Br)c(Br)c(Br)c(Br)c2Br)c(Br)c1Br`: the viability change, negative = cytotoxic was -1.06% [at 19 µM].
Take `CN(C)c1ccc(N=Nc2ccccc2)cc1`: the Potency is 27.3 µM (active).
On to `BrC(Br)Br`, for which the “viability change, negative = cytotoxic” value is -4.21%.
For `CSCCCN=C=S`, the “viability change, negative = cytotoxic” value was -6.33%.
`Clc1ccc(C(Cl)(Cl)Cl)c(Cl)c1`: the “viability change, negative = cytotoxic” value is 0.785%.
As for `O=[N+]([O-])O.O=[N+]([O-])O.[Cd]`, the Potency is 8.63 µM (active).
The same measure, in the same setting: the figure for `CN(C)S(=O)(=O)N(SC(F)(Cl)Cl)c1ccccc1` is 6.11 µM (active).
With `c1cc[c]([Sb]([c]2ccccc2)[c]2ccccc2)cc1`, the “viability change, negative = cytotoxic” value is -14.3%.
On to `CC(C)[C@H](C(=O)OC(C#N)c1cccc(Oc2ccccc2)c1)c1ccc(OC(F)F)cc1` (some centres not stated), for which the “viability change, negative = cytotoxic” value is -0.635%.
In the case of `c1ccc(OCC2CO2)cc1` (configuration not stated), the “viability change, negative = cytotoxic” value was 8.72%.
Consider `[Hg+2].[I-].[I-]`, for which the Potency is 2.43 µM (active).
